Bioassay records (PubChem)
ELG1 repair inh: qHTS screen for small molecules that inhibit ELG1-dependent DNA repair in human embryonic kidney (HEK293T) cells expressing luciferase-tagged ELG1 | Potency, µM (titrated, usually from 46.1 µM), without a hit: at the top dose activity change, negative = inhibition, actives largely listed as inhibitors | 330,000 compounds, 2.3% hits | AID 504467, 2011 | HEK293T ELG1-luciferase reporter, luminescence, 16 h; DNA damage induced by 5-fluorouridine; further: on the % scale 0 is the no-effect control and ±100 the full control effect; nearly all actives have a fitted effect of over 55% in size
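Step one: seed 2,000 cells per well. Step two: pin-transfer compound or DMSO alongside 5-fluorouridine. Step three: incubate 16 hr, 37 °C, 5% CO2. Step four: add ONE-Glo, wait 30 min, read luminescence.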
MCF10A rerep: A quantitative high throughput screen for small molecules that induce DNA re-replication in MCF 10a normal breast cells; MCF 10A DNA re-replication, Hoechst nuclear intensity, 48 h; Potency, µM (doses to about 46.1 µM), for the others: at the highest dose activity, positive = re-replication, actives largely listed as activators; 350,000 compounds, 2.9% hits; further: % of control where 0% means no effect; nearly all actives have a fitted effect of over 50% in size
KB-3-1 cytotox: qHTS assay for MDR1-selective chemotherapeutics: Primary screen using the parental adenocarcinoma cell KB-3-1 | Potency, µM (titrated, usually from 46.1 µM), usual class: cytotoxic | AID 1347075, 2019 | KB-3-1 viability, CellTiter-Glo ATP luminescence, 72 h | 400,000 compounds, 1.4% hits; further: on the % scale 0 is the no-effect control and ±100 the full control effect; nearly all actives have a fitted effect of over 60% in size
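KB-3-1 cells, DMEM (no phenol red) + 10% FBS; compound by pin transfer, 72 h, 37 °C. Readout: CellTiter-Glo luminescence after 10 min. Data normalized, curve-fitted.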
KB-V1 cytotox: qHTS assay for MDR1-selective chemotherapeutics: Primary screen using the drug-selected MDR subline cells KB-V1. 400,000 compounds, 3.4% hits. AID 1347076, 2019. KB-V1 MDR cells viability, CellTiter-Glo, 72 h. Potency, µM (titrated, usually from 46.1 µM), actives largely listed as cytotoxic; further: on the % scale 0 is the no-effect control and ±100 the full control effect; nearly all actives have a fitted effect of over 60% in size
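Cytotoxicity toward P-gp-expressing KB-V1 cells was determined as loss of CellTiter-Glo luminescence after 72 h at 37 degrees C. Compounds were tested in quantitative HTS format across a concentration range, with curves fitted to normalized data.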
SW480 rerep: A quantitative high throughput screen for small molecules that induce DNA re-replication in SW480 colon adenocarcinoma cells | SW480 DNA re-replication, Hoechst DNA content imaging, 48 h | Potency, µM (highest dose often 46.1 µM), without a hit: at the top dose re-replication activation, hits mostly activators | 340,000 compounds, 1.8% hits | AID 624297, 2012; further: % of control where 0% means no effect; nearly all actives have a fitted effect of over 55% in size
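250 cells/well; 23 nL cpd via pin tool; 48 hr, 37 C, 5% CO2; Hoechst 40 min; imager read of total nuclear intensity, ex 405/em 500-530 nm.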
* hit, by the source's call; ! = not confirmed by another sample. A selection: hits, their analogues and other compounds. The true share with any hit is near 8.1%. The call rests on the fitted dose curve; in most records, active means well fitted curve in the direction sought with a large enough effect; inconclusive means small, poorly fitted or top-dose-only effect, or another doubt; inactive means no such curve, though single readings can be large; an effect the other way counts as inactive or inconclusive. Potency means the concentration at half of the fitted maximal effect.

How did COc1ccc(NC(=O)CCCn2c(=O)oc3ccccc32)cc1Cl do in these assays?
ELG1 repair inh: inconclusive; MCF10A rerep: 3%; KB-3-1 cytotox: inactive; KB-V1 cytotox: inactive; SW480 rerep: -11%

How did O=P(O)(O)Cc1ccccc1OP(=O)(c1ccccc1)c1ccccc1 do in these assays?
ELG1 repair inh: -9%; MCF10A rerep: 20%; KB-3-1 cytotox: inactive; KB-V1 cytotox: 23µM*; SW480 rerep: 1%

Results for Cc1cccn2c(=O)c3c(nc12)N1CCCCCC1C1(C3)C(=O)N(C)C(=O)N(C)C1=O (stereo not given) ?
ELG1 repair inh: 15%; MCF10A rerep: 5%; KB-3-1 cytotox: inactive; KB-V1 cytotox: inactive; SW480 rerep: 1%

Results for COc1ccc(-c2nc3ccccc3c(=O)n2-c2ccc(OC)cc2)cc1 ?
ELG1 repair inh: -22%; MCF10A rerep: 22%; KB-3-1 cytotox: inactive; KB-V1 cytotox: inactive; SW480 rerep: -8%

What do the screens show for `CC1(C)CN=C(NCc2ccccc2Cl)S1`?
ELG1 repair inh: 29%; MCF10A rerep: inconclusive; KB-3-1 cytotox: inconclusive; KB-V1 cytotox: inactive; SW480 rerep: -2%

Results for C[C@H]1COC2=C1C(=O)C(=O)c1c2ccc2c1CCCC2(C)C ?
ELG1 repair inh: inconclusive; MCF10A rerep: 18µM*; KB-3-1 cytotox: inconclusive; KB-V1 cytotox: inactive; SW480 rerep: inconclusive

Results for COC(=O)C1=C(c2cccc(OCc3ccccc3)c2)C[C@@H]2CC[C@H]1N2C(=O)NCCOc1ccccc1Cl ?
ELG1 repair inh: -28%; MCF10A rerep: 2.1µM*; KB-3-1 cytotox: inconclusive; KB-V1 cytotox: inconclusive; SW480 rerep: 22%

How did COc1ccc2c(c1OC)CN1CCc3cc4c(cc3[C@H]1C2)OCO4 do in these assays?
ELG1 repair inh: -9%; MCF10A rerep: -28%; KB-3-1 cytotox: inactive; KB-V1 cytotox: inactive; SW480 rerep: -11%

Results for CCCCN1C(=O)NC(=O)C2(Cc3c(nc4ccccn4c3=O)N3CCc4ccccc4C32)C1=O (stereo not given) ?
ELG1 repair inh: inconclusive; MCF10A rerep: 1%; KB-3-1 cytotox: inactive; KB-V1 cytotox: inactive; SW480 rerep: -3%

What do the screens show for `CCOc1ccc(-c2cc(C)[n+](CCN3CCOCC3)c(-c3ccc(OCC)cc3)c2)cc1`?
ELG1 repair inh: 16µM*; MCF10A rerep: 15%; KB-3-1 cytotox: inconclusive; KB-V1 cytotox: inactive; SW480 rerep: inconclusive

How did CN(Cc1ccccc1)C(=O)c1ccc(NC(=O)C2CCN(C(=O)OC(C)(C)C)CC2)cc1 do in these assays?
ELG1 repair inh: 10µM*; MCF10A rerep: -5%; KB-3-1 cytotox: inconclusive; KB-V1 cytotox: inactive; SW480 rerep: 6%

How did CN1C(=O)C(Cc2ccsc2)C(=O)N(C)C1=O do in these assays?
ELG1 repair inh: -7%; MCF10A rerep: 5%; KB-3-1 cytotox: inactive; KB-V1 cytotox: inactive; SW480 rerep: 2%

Results for CCOC(=O)C1(CCOc2ccccc2)CCN(C(C)CSC)CC1 (stereo not given) ?
ELG1 repair inh: -15%; MCF10A rerep: 13%; KB-3-1 cytotox: inactive; KB-V1 cytotox: inactive; SW480 rerep: 16%

Results for O=[N+]([O-])c1ccc(N2CCNCC2)c(Cl)c1 ?
ELG1 repair inh: -10%; MCF10A rerep: 7.3µM*; KB-3-1 cytotox: inactive; KB-V1 cytotox: inconclusive; SW480 rerep: -4%

Results for Cc1nc2cc(C(F)(F)F)ccc2n1C1CCN(Cc2nnnn2Cc2cccs2)CC1 ?
ELG1 repair inh: -12%; MCF10A rerep: 3%; KB-3-1 cytotox: inactive; KB-V1 cytotox: inconclusive; SW480 rerep: -3%

Results for Clc1ccc2c(c1)C(OC1CN3CCC1CC3)c1ccccc1CS2 (stereo not given) ?
ELG1 repair inh: inconclusive; MCF10A rerep: inconclusive; KB-3-1 cytotox: inconclusive; KB-V1 cytotox: 16µM*; SW480 rerep: inconclusive

How did CCOP(=O)(OCC)c1nc(-c2ccc(F)cc2)oc1NCc1ccccc1 do in these assays?
ELG1 repair inh: inconclusive; MCF10A rerep: 4.1µM*; KB-3-1 cytotox: inactive; KB-V1 cytotox: inactive; SW480 rerep: -18%

What do the screens show for `COc1cccc(CC(=O)N(C)C2CCCN(Cc3ccccc3F)C2)c1` (stereo not given)?
ELG1 repair inh: -13%; MCF10A rerep: 7%; KB-3-1 cytotox: inactive; KB-V1 cytotox: inactive; SW480 rerep: -4%

What do the screens show for `Oc1ccccc1-[n+]1c(-c2ccccc2)cc(-c2ccccc2)cc1-c1ccccc1`?
ELG1 repair inh: inconclusive; MCF10A rerep: -7%; KB-3-1 cytotox: inconclusive; KB-V1 cytotox: inactive; SW480 rerep: -4%

Results for O=P(O)(O)Cc1c(Cl)cccc1Cl ?
ELG1 repair inh: 0%; MCF10A rerep: -1%; KB-3-1 cytotox: inactive; KB-V1 cytotox: inactive; SW480 rerep: -700%

What do the screens show for `CC(C)OC1CCCC(O)C1CC(=O)O` (stereo not given)?
ELG1 repair inh: 14%; MCF10A rerep: -3%; KB-3-1 cytotox: inactive; KB-V1 cytotox: inactive; SW480 rerep: -19%

How did COC(=O)C1=C(c2cc3ccccc3o2)C[C@@H]2CC[C@H]1N2C(=O)NC(C)C do in these assays?
MCF10A rerep: 15%; KB-3-1 cytotox: inactive; KB-V1 cytotox: inactive; SW480 rerep: 10µM*

What do the screens show for `CCOc1ccc(N2C(=O)NC(=O)/C(=C\c3ccc(N4CCCCC4)o3)C2=O)cc1`?
ELG1 repair inh: inconclusive; MCF10A rerep: -3%; KB-3-1 cytotox: inconclusive; KB-V1 cytotox: inconclusive; SW480 rerep: inconclusive

What do the screens show for `O=C1CCC2(O)C3Cc4ccc(O)c5c4C2(CCN3Cc2ccoc2)C1O5` (stereo not given)?
KB-3-1 cytotox: inactive; KB-V1 cytotox: inactive

Results for COCCCn1c(=O)/c(=C\c2ccccc2OC(F)F)s/c1=C(/C#N)C(=O)NCCOC ?
ELG1 repair inh: 0%; MCF10A rerep: 15µM*; KB-3-1 cytotox: inactive; KB-V1 cytotox: inactive; SW480 rerep: inconclusive

What do the screens show for `COc1cc(C2c3cc4c(c(O)c3CC3COC(=O)C32)OCO4)cc(OC)c1OC` (stereo not given)?
MCF10A rerep: inconclusive; KB-3-1 cytotox: 0.0082µM*!; KB-V1 cytotox: 0.18µM*!; SW480 rerep: 0.052µM*
